Assay results from ChEMBL document CHEMBL3988442, “University of Dundee, Small-Polar-MMV Screening Library” (2021).
For some of these results: Potency and affinity values are given separately.

Key:
Set-up in all cases: scale not given: direction of the effect not stated beside the values
[1] = biological target: Protein translocase subunit SecA (Escherichia coli (strain K12)) (UniProt P10408); assay: Assay to Identify E. coli SecA ATPase Inhibitors; type: functional; details: 30 µM
[2] = biological target: T1, Ubiquitin-activating enzyme e1, putative (Leishmania donovani (strain BPK282A1)) (UniProt E9BSI1); assay: Leishmania donovani Ubiquitin Activating Enzyme (LdE1); type: functional; details: 30 µM
T1 sequence (whole entry): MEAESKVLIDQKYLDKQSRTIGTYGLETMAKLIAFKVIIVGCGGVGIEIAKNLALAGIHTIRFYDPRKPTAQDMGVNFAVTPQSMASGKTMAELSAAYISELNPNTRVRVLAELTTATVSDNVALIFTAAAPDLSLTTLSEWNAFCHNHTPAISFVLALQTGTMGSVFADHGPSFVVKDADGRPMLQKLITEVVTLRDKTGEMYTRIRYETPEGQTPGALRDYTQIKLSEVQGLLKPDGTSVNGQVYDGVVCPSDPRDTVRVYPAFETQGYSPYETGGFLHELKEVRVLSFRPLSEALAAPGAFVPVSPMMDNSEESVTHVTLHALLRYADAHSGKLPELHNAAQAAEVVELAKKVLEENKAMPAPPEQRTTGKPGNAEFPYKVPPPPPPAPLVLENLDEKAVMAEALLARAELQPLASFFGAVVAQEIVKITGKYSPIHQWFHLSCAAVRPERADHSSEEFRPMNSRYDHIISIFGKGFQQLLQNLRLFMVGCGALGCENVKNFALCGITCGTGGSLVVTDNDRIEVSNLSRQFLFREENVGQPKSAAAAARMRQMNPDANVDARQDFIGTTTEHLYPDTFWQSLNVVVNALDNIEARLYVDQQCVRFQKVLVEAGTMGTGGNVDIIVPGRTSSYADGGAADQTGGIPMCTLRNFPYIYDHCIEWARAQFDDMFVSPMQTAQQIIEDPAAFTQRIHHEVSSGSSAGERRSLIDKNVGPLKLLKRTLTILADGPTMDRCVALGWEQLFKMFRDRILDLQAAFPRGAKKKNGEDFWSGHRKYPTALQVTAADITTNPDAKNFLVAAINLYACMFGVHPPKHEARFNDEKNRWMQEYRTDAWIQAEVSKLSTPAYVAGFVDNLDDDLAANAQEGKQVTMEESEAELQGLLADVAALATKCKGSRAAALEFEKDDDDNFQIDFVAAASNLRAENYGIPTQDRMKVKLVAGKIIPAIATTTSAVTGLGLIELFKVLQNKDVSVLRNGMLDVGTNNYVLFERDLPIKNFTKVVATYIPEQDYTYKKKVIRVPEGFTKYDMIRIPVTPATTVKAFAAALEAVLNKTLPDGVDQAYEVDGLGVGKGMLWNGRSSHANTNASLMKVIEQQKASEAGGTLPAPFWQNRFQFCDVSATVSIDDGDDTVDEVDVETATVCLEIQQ

[3] = biological target: AMP-activated protein kinase, AMPK (Homo sapiens) (UniProt P54646+O43741+P54619+Q9UGJ0+Q9Y478+Q13131+Q9UGI9); assay: AMP-dependent Kinase enzyme assay. An in vitro enzyme assay that detects ADP turnover that is directly proportional to AMPK activity. This uses naive AMPK that is activated during the assay with MK-8722; type: functional; details: 30 µM
[4] = biological target: Sialic acid-binding Ig-like lectin 9 (Homo sapiens) (UniProt Q9Y336); assay: Hs-Siglec9 ALPHAscreen SOP 20170721; details: 10 µM
[5] = test system: Trypanosoma cruzi; assay: Trypanosoma cruzi phosphomannomutase and mannose-1-phosphate guanylyltransferase assay; type: functional; details: 10 µM
[6] = biological target: T2, Arginase-2, mitochondrial (Homo sapiens) (UniProt P78540); assay: in vitro enzyme assay to detect the production of urea directly proportional to the activity of Arginase II; type: functional; details: 33.3 µM; further: in the data most compounds retested in dose-response had high values
T2 sequence (whole entry): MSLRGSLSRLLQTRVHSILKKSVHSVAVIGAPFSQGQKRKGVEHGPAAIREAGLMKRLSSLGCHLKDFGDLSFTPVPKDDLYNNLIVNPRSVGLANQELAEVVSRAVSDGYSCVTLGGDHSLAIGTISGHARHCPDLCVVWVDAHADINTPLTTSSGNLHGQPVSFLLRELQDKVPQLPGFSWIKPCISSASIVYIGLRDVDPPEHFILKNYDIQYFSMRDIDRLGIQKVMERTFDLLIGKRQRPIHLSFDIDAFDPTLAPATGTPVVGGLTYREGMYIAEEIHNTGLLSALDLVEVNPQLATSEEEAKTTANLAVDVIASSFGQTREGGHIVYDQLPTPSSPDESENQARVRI

[7] = biological target: T3, Proteasome subunit beta (Trypanosoma cruzi) (UniProt O96673); assay: Trypanosoma cruzi proteasome chymotrypsin-like activity (TcProtChymo) assay.; further: in the data most compounds retested in dose-response had high values; type: functional; details: 9.37 µM
T3 sequence (whole entry): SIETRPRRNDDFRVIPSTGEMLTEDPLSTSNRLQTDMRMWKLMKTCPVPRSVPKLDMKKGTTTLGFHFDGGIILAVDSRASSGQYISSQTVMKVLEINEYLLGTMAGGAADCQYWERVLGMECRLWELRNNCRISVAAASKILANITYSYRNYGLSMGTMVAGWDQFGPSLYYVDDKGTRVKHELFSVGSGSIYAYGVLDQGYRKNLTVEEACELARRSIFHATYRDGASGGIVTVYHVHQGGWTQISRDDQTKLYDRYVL

[8] = species: Homo sapiens; assay: To identify inhibition of the IFN signalling (Jak-Stat) pathway via expression of an eGFP reporter gene under the control of an IFN-stimulated response element (ISRE) containing MxA promoter.; type: functional; details: 30 µM
[9] = biological target: T4, Tyrosyl-tRNA synthetase, putative (Trypanosoma cruzi (strain CL Brener)) (UniProt Q4DSP6); assay: Trypanosoma cruzi tyrosyl tRNA synthetase (TcYRS) _High Tyrosine SOP; type: functional; details: 30 µM; further: in the data most compounds retested in dose-response had high values
T4 sequence (whole entry): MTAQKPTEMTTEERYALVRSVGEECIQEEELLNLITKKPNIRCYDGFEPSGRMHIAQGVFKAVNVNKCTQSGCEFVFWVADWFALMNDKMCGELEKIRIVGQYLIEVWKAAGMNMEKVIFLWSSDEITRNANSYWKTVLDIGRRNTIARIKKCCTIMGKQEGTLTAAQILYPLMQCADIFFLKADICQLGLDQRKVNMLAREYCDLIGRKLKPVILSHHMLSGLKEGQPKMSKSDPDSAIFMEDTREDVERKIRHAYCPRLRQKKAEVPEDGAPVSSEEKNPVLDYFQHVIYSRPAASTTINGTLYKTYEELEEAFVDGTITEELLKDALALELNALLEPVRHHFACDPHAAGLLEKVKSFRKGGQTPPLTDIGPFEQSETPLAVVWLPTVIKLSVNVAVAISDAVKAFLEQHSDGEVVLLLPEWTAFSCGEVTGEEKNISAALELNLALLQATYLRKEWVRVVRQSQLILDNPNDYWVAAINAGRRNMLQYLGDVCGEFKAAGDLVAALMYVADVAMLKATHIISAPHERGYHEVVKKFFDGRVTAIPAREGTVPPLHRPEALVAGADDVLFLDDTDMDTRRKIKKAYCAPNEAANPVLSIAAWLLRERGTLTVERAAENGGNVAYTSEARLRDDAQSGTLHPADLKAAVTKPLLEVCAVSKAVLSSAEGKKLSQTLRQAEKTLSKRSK

[10] = biological target: T4, Tyrosyl-tRNA synthetase, putative (Trypanosoma cruzi (strain CL Brener)); assay: Trypanosoma cruzi tyrosyl tRNA synthetase (TcYRS) SOP; type: functional; details: 30 µM
[11] = biological target: Chromo domain-containing protein 1 (Saccharomyces cerevisiae (strain ATCC 204508 / S288c) (Baker's yeast)) (UniProt P32657); assay: ScCHD-1 Enzyme Inhibition Assay; type: functional; details: 30 µM; further: in the data most compounds retested in dose-response had high values
Chain of Chromo domain-containing protein 1 (Saccharomyces cerevisiae (strain ATCC 204508 / S288c) (Baker's yeast)) (P32657 whole entry, the tested form may be a part): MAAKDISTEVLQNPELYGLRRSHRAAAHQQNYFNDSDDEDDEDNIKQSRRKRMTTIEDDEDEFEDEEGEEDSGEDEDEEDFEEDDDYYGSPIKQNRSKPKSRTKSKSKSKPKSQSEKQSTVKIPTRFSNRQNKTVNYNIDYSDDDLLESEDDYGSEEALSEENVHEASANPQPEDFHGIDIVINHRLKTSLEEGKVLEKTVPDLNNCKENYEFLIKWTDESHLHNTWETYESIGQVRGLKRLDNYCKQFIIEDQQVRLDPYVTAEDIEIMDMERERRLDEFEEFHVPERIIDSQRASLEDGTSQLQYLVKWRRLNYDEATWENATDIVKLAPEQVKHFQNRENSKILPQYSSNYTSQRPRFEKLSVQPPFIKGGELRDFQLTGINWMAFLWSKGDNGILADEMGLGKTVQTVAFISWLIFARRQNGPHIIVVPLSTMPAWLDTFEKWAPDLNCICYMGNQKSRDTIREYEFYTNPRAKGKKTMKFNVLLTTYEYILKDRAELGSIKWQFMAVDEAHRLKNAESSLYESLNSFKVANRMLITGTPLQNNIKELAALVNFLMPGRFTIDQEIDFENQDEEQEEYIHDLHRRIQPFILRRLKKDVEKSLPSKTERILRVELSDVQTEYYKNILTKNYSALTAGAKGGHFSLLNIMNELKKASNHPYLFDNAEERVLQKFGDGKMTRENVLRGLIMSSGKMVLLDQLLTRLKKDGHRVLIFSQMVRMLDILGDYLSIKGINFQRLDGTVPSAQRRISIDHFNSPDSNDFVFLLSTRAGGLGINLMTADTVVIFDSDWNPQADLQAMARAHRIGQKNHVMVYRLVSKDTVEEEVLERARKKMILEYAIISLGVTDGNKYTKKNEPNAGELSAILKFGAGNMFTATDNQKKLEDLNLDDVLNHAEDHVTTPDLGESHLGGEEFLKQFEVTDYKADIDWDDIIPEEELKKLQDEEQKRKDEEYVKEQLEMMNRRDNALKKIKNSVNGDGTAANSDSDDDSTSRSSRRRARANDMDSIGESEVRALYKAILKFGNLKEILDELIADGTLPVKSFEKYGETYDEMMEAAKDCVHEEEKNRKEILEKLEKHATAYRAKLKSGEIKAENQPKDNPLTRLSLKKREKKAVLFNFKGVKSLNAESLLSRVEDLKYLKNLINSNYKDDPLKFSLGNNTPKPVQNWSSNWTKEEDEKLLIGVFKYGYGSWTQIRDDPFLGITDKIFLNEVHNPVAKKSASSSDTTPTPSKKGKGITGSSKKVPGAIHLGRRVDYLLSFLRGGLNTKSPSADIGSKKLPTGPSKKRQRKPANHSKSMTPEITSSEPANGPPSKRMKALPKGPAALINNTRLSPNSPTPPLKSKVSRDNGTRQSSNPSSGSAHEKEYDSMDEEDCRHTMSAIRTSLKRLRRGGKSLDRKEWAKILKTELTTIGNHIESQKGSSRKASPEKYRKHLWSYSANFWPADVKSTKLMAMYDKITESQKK

Chain of Protein translocase subunit SecA (Escherichia coli (strain K12)) (P10408 whole entry): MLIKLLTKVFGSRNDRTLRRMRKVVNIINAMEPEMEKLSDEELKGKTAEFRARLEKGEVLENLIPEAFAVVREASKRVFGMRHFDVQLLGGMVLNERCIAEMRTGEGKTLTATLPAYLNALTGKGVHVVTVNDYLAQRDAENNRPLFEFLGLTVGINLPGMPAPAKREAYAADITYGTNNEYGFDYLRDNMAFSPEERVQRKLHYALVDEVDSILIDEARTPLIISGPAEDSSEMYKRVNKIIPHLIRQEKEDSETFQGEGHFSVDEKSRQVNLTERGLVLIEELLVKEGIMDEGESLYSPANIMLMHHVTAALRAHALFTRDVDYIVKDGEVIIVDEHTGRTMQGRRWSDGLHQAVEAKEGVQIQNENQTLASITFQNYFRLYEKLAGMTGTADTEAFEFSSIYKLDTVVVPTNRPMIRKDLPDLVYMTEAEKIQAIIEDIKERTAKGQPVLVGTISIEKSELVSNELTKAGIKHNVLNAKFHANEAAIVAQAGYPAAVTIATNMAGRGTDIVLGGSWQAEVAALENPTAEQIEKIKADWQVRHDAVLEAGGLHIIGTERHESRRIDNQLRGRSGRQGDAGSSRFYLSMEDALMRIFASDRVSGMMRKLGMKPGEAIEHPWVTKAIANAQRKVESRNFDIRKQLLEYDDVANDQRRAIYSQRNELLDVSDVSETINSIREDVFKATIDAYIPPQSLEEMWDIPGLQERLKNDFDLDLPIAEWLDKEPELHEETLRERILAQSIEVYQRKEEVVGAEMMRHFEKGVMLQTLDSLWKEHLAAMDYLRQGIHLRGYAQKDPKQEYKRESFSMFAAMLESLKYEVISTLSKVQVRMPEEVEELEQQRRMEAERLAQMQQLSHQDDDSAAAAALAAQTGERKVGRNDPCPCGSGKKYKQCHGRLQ
Chain of Sialic acid-binding Ig-like lectin 9 (Homo sapiens) (Q9Y336 whole entry): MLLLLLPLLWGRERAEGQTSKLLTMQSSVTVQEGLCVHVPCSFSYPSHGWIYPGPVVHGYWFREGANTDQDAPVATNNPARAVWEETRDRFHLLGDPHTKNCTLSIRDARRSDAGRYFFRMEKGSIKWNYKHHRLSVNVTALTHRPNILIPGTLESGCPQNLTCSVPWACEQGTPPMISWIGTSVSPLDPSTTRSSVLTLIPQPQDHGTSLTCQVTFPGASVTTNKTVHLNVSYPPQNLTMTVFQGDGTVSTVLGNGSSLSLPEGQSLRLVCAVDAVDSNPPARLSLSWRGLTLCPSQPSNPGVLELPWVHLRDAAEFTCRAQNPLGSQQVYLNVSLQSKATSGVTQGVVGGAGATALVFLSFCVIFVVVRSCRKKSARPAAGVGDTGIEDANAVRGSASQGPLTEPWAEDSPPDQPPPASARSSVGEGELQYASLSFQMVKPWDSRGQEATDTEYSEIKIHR

SMILES	Percent Effect [1] [%]	Percent Effect [2] [%]	Percent Effect [3] [%]	Percent Effect [4] [%]	Percent Effect [5] [%]	Percent Effect [6] [%]	Percent Effect [7] [%]	Percent Effect [8] [%]	Percent Effect [9] [%]	Percent Effect [10] [%]	Percent Effect [11] [%]
COc1ccc(CCNC(=O)C2CCC(Cn3cnnn3)CC2)cc1 (stereo unspecified)	-1.81	1.33	15.9	3.74	-1.38	-5.81	5.18	-2.49	5.29	2.56	-1.04
Cn1ccnc1CN1CCN(CC(O)c2ccco2)CC1 (stereo unspecified)	-7.57	18.2	-3.75	-8.89	-1.86	-0.632	17.4	16.1	6.67	7.06	-4.92
CS(=O)(=O)CCC(=O)Nc1cnn(-c2ccccc2Cl)c1	-5.57	13.5	-8	12.3	2.88	-0.185	6.28	6.38	7.92	18.3	-8.04
Cn1cnnc1C1CCCN(C(=O)NCCc2ccccc2F)C1 (stereo unspecified)	-3	10.4	-0.267	-7.57	5.97	6.53	6.71	11.1	3.81	14.1	-9.4
COc1c(C2CCCN2Cc2cc(C)no2)c(C)nn1C (stereo unspecified)	-1.92	8.11	-4.61	-2.24	-5.11	3.88	11.3	15.9	4.95	11	-0.457
C1CC(c2noc(C3CC3)n2)CN(Cc2noc(C3CC3)n2)C1 (stereo unspecified)	-3.36	0	-13.1	11.5	-3.11	-1.6	1.62	-3.78	0.493	1.24	1.88
CCc1cc(NCCc2ccc(O)cc2)n2nccc2n1	-0.557	5.48	93.2	6.39	2.35	25	9.58	46.2	3.23	15	-4.87
COc1ccc(CN2CCn3cc(CN4CCN(C)CC4)nc3C2)cc1	-4.41	8.11	4.53	-5.52	-2.83	4.78	18.4	-7.72	-2.16	5.13	3.23
CC(C)C1CN(C(=O)c2ccc(C(N)=O)cc2)CCS1 (stereo unspecified)	-4.2	5.2	1.75	3.92	-6.2	-4.14	6.49	6.03	2.15	6.17	0.585
O=C(O)c1ccn(-c2ccccc2NS(=O)(=O)c2ccccc2)n1	-4.7	0	0.362	0.187	-5.16	2.08	9.24	7.84	3.83	3.7	-5.14
CO[C@H]1CN(Cc2cccc(C#N)c2)[C@@H]2COC[C@H]12	-3.41	8	-0.964	2.51	0.965	-48.9	7.52	-21.7	5.21	22.5	-5.96
